# Assay results as given in PubChem BioAssay (Tox21).
# Values joined by “and” are separate entries in the source; they are usually repeats but may differ in a detail not shown here. Equal entries are not always repeated. Inconclusive results are not listed. Where a structure was tested more than once in an assay, its records may differ in their call. Active and inactive are the calls of the source. Calls follow the shape of the dose curve; as a rule, active = well fitted inhibition curve with a large enough effect in the repeat runs; inconclusive = weak or mixed curves; inactive = no such curve, though single readings can be large or run the other way.
# Biological target: Cytochrome P450 2C19 (Homo sapiens) (UniProt P33261)
# Assay: Cytochrome P450 Family 2 Subfamily C Member 19 (CYP2C19) small molecule antagonists: luciferase reporter qHTS assay (AID 1671197); also: nearly all actives have a fitted effect of over 65% in size
# Conditions: P450-Glo CYP2C19 enzyme, luciferin luminescence, 1 h; series mostly up to 52.9 µM; activity change, negative = inhibition: at the top concentration
# Excerpt: National Center for Advancing Translational Sciences [NCATS]
# U.S. Environmental Protection Agency [EPA]
# National Institutes of Environmental Health Sciences [NIEHS]
# National Toxicology Program [NTP]
# U.S. Food and Drug Administration [FDA]
# Cytochrome P450 (CYP) enzymes are membrane-bound hemeproteins that play a key role in metabolism of drugs and xenobiotics. Evaluation of the effect of chemicals on CYP isozymes is useful to minimize the adverse drug reactions and toxicities in drug development process. Tox21 chemicals were tested for their effect on CYP enzyme activities by using P450-Glo (TM) screening systems (Promega Corporation, Madison, WI). These systems provide a luminescent method containing proluciferin substrates and are converted to luciferin products by CYP isozymes. The luciferin products formed are detected with a luciferin detection reagent, and the amount of light produced is proportional to CYP activity. P450-Glo (TM) CYP2C19 screening system (Catalog. No. V9880) was used to detect the compounds that interfere in CYP2C19 activity. The positive control compound used for CYP2C19 assay is ketoconazole (Sigma-Aldrich, St. Louis, MO).
# Tox21 Assay Protocol Summary:
# Two ul of enzyme-substrate mix was dispensed into medium binding white/solid 1536-well plates (Greiner Bio-One North America Inc., Monroe, NC) using a BioRaptr Flying Reagent Dispenser (FRD, Beckman Coulter, Brea, CA). Compounds dissolved in DMSO and positive control (ketoconazole) were transferred to the assay plates at 23 nl using a Pintool station (Wako, San Diego, CA). The assay plates were incubated at room temperature for 10 min. Then 2 ul of NADPH regeneration solution was added to each well of the assay plates using an FRD and incubated at 37C for 1 h. The reaction was stopped by adding 4 ul of detection reagent using an FRD and after 20 min incubation at room temperature the luminescence signal was measured using a ViewLux plate reader (Perkin Elmer, Shelton, CT). Data were expressed as relative luminescence units.
# % is scaled to controls: 0 for no effect and ±100 for the full control effect; potency is read from the fitted curve at half-maximal effect.
# Sequence of Cytochrome P450 2C19 (Homo sapiens) (P33261 whole entry, looked up): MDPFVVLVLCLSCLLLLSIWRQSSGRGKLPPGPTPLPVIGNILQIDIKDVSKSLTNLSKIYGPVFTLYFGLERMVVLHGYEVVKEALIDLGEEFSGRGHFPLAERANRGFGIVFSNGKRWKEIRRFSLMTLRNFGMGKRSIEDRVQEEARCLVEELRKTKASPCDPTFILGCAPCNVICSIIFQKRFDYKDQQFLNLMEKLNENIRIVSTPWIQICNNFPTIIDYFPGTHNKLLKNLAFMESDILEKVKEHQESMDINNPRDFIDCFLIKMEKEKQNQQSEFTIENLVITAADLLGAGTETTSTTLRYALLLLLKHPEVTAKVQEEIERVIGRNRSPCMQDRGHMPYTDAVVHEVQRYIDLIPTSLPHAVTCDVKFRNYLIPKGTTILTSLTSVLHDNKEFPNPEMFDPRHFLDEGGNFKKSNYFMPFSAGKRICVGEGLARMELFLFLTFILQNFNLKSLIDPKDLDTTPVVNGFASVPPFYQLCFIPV
SMILES,Potency,"activity change, negative = inhibition"
NNc1nc(-c2ccccc2)cs1,9.19 µM (active),–
CCC1=C[C@@H]2CN(C1)Cc1c([nH]c3ccccc13)[C@@](C(=O)OC)(c1cc3c(cc1OC)N(C)[C@H]1[C@@](O)(C(=O)OC)[C@H](OC(C)=O)[C@]4(CC)C=CCN5CC[C@]31[C@@H]54)C2,–,12.2% (inactive)
CCOC(=O)/C=C(C)/C=C/C=C(C)/C=C/c1c(C)cc(OC)c(C)c1C,11 µM (active),–
O=C(Oc1ccccc1)c1ccccc1C(=O)Oc1ccccc1,15.9 µM (active),–
Cc1ccc(O)c(C(C)(C)C)c1,35.5 µM (active) and 35.6 µM (active),–
O=C1CCCCCN1SSN1CCCCCC1=O,35.6 µM (active),–
Cc1[nH]nc2c1N=C(c1ccccc1Cl)c1cc([N+](=O)[O-])ccc1N2,17.8 µM (active),–
CC1=C(C(=O)OC(C)C)C(c2cccc([N+](=O)[O-])c2)C(C(=O)OC2CN(C(c3ccccc3)c3ccccc3)C2)=C(N)N1 (stereo not given),1.74 µM (active),–
NNC(=O)c1cccc(C(=O)NN)c1,–,-9.17% [at 115 µM] (inactive)
CNc1ccc(O)cc1,15.9 µM (active),–
CNCc1cc(F)ccc1Oc1ccc(Cl)c(Cl)c1,2.52 µM (active),–
C[n+]1cc2c3c(ccc2c2ccc4cc5c(cc4c21)OCO5)OCO3,1.07 µM (active),–
C[C@H]1[C@H]2CC[C@H]3[C@@H]4CC=C5C[C@@H](N(C)C)CC[C@]5(C)[C@H]4CC[C@]23CN1C,–,15.8% (inactive)
CCCC1O[C@@H]2C[C@H]3[C@@H]4CCC5=CC(=O)C=C[C@]5(C)[C@H]4[C@@H](O)C[C@]3(C)[C@]2(C(=O)CO)O1 (stereo not given in full),39.9 µM (active) and inactive,–
CCOC(=O)O[C@H](C)OC(=O)c1ccc2c(c1)cc(C(=O)NC1CCN(C(C)C)CC1)n2Cc1cc(-c2ccc(Cl)s2)on1,46.9 µM (active),–
Nc1c2ccccc2nc2ccccc12,inactive,–
Nc1cc(C(F)(F)F)ccc1S,2.19 µM (active),–
O=C1c2c(O)ccc(Nc3ccc(CCO)cc3)c2C(=O)c2c([N+](=O)[O-])ccc(O)c21,39.9 µM (active),–
Nc1c(Cl)cc(Cl)cc1Cl,–,-17.9% [at 115 µM] (inactive)
Cc1c(C)c2c(c(C)c1OC(=O)CCC(=O)O)CC[C@@](C)(CCC[C@H](C)CCC[C@H](C)CCCC(C)C)O2,–,-13.1% [at 115 µM] (inactive)

SMILES,Potency,"activity change, negative = inhibition"
CCCCCCCCCCCC(=O)NCCCN(C)C,20 µM (active),–
Nc1ccccc1O,19.7 µM (active),–
COC(=O)C1=C(C)NC(C)=C(C(=O)OCCc2ccc(N3CCN(C(c4ccccc4)c4ccccc4)CC3)cc2)C1c1cccc([N+](=O)[O-])c1 (stereo not given),7.76 µM (active),–
COc1ccc(C(=O)/C(Br)=C\C(=O)O)cc1,35.6 µM (active),–
CCCCCCCC(=O)[O-].CCCCCCCC(=O)[O-].[Zn+2],–,-0.532% (inactive)
C[n+]1ccn(Cc2ccccc2)c1,–,9.11% [at 115 µM] (inactive)
CCOc1ccc2nc3cc(N)ccc3c(N)c2c1,–,-1.68% (inactive)
CC(=O)SC[C@@H](Cc1ccccc1)C(=O)NCC(=O)OCc1ccccc1,0.617 µM (active),–
N/C(=N\N=C\c1ccc(Cl)cc1)N/N=C/c1ccc(Cl)cc1,2.19 µM (active),–
c1ccc(CSCc2ccccc2)cc1,2.82 µM (active),–
CCCCCOc1ccccc1/C(=C\SC)n1ccnc1,1.1 µM (active),–
Nc1nc2ccccc2n1Cc1ccc(F)cc1,15.5 µM (active),–
CCN(C(=O)N(CC)c1ccccc1)c1ccccc1,7.96 µM (active),–
CCN1/C(=C/C=C/c2sc3ccccc3[n+]2CC)Sc2ccccc21,19 µM (active),–
[Cl][Bi]([Cl])([c]1ccccc1)([c]1ccccc1)[c]1ccccc1,0.445 µM (active),–
O=C1c2ccccc2Cc2ccccc21,9.01 µM (active),–
CCCCC(CC)COC(=O)c1ccccc1C(=O)O (stereo not given),40.6 µM (active),–
Clc1ccc(C(Cn2ccnc2)OCc2ccc(Sc3ccccc3)cc2)c(Cl)c1 (stereo not given),2.75 µM (active),–
C/C(=C(/OCCOc1ccc(Cl)cc1)c1ccc(Cl)cc1Cl)n1ccnc1,0.776 µM (active),–
CSc1cnc(C)cn1,–,10.4% [at 300 µM] (inactive)
